Among the data in PMC13541613, “GHT-SELEX demonstrates unexpectedly high intrinsic sequence specificity and complex DNA binding of many human transcription factors” are binding signal values, retold here.

Holding throughout (test): HT-SELEX; 20 mM HEPES pH 7, 140 mM KCl, 5 mM NaCl, 1 mM K2HPO4, 2 mM MgSO4, 100 uM EGTA, ZnSO4, 0.1% Tween20; room temperature, 1 h; high values mean tight binding
Conditions in all cases: protein: ivt; tags: eGFP (N-terminal); dsDNA, one strand shown

One test concerns the target ZNF721 full-length (Homo sapiens, UniProt Q8TF20-2 1-923). An outline of the steps:
(§1)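 Full-length or DNA-binding-domain forms of a tagged transcription factor were produced in HEK293 lysate or cell-free extract and immobilised on beads. Incubation with a randomized 40-base DNA library ran for 1 h at room temperature in HEPES/KCl low-stringency buffer with Tween20, after which bound DNA was washed, heat-eluted, PCR-amplified over successive cycles and Illumina-sequenced. Binding strength is given as the relative k-mer count in selected reads, higher for tighter binding.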

For another test, the target named is ZNF721 DBD1 (Homo sapiens, UniProt Q8TF20-2 29-461). The method in brief: as §1
ZNF721 DBD1, sequence (Q8TF20 17-449): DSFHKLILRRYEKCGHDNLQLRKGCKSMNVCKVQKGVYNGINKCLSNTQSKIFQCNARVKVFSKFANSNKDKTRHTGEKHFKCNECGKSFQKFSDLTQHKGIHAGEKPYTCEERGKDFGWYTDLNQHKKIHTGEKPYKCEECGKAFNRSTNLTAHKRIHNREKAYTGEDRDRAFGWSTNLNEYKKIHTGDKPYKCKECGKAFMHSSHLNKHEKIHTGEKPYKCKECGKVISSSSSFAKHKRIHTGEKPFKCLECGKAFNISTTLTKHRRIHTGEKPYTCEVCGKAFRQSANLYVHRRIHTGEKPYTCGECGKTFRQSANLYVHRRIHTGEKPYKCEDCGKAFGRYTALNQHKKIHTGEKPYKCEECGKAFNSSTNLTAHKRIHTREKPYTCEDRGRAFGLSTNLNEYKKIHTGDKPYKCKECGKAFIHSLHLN
The next test deals with ZNF721 DBD2 (Homo sapiens, UniProt Q8TF20-2 395-923). The method in brief:
as §1

ZNF721 full-length, sequence (Q8TF20 other isoform, or with tags, fused parts or gaps): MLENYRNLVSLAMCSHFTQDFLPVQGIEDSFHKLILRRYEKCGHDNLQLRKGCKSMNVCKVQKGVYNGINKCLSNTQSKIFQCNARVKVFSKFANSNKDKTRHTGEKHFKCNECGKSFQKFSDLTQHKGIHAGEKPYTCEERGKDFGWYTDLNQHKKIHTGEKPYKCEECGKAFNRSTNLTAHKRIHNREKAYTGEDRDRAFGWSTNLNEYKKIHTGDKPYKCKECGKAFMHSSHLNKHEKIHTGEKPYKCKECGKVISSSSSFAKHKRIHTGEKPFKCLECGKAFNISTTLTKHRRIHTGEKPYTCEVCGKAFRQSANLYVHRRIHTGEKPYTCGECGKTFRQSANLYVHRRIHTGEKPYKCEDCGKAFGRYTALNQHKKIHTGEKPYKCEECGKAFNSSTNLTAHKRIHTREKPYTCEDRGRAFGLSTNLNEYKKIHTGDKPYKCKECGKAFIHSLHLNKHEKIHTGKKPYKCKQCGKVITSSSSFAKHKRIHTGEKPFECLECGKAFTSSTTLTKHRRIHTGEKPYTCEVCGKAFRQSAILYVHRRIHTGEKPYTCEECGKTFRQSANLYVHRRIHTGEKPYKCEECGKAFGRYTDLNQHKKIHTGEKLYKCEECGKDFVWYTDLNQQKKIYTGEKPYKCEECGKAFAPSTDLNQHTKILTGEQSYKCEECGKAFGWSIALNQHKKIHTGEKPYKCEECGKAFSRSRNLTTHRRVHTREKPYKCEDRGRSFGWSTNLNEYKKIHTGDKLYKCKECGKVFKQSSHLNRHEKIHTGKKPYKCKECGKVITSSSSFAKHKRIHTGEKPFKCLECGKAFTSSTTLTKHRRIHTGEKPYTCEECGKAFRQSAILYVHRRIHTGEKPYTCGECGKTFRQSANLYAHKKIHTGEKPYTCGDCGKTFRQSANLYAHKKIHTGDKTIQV
ZNF721 DBD2, sequence (Q8TF20 383-911): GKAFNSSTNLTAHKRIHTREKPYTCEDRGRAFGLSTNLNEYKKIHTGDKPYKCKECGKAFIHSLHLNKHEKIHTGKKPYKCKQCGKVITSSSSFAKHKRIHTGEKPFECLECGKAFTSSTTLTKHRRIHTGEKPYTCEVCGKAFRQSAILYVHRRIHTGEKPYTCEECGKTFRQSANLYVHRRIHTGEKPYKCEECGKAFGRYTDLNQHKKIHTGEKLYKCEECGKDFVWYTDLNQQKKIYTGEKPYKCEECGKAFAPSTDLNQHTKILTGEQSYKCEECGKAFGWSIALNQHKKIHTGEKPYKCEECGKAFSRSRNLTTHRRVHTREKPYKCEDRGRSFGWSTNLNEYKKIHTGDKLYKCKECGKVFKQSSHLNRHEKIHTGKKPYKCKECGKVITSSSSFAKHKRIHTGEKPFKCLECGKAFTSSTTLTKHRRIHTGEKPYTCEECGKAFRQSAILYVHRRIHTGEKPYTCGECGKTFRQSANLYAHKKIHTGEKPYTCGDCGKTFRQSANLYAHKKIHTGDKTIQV

In the case of ATACACTTCA, the binding signal with ZNF721 full-length turned out to be 0.245 relative 10-mer count; in the test with ZNF721 DBD1 it was 0.223 relative 10-mer count.
Turning to AGGTATGAAG, the results for the binding signal with ZNF721 full-length and with ZNF721 DBD1 were 0.192 relative 10-mer count and 0.217 relative 10-mer count, respectively.
In the case of CACCCCTCCC, the figures for the binding signal with ZNF721 full-length, with ZNF721 DBD1 and with ZNF721 DBD2 were 0.181 relative 10-mer count, 0.00826 relative 10-mer count and 0.00336 relative 10-mer count, respectively.
The matching figures for CGCTTCATAC: 0.265 relative 10-mer count, 0.363 relative 10-mer count and 0.0012 relative 10-mer count.
Turning to CCACCCCACA, the results for the binding signal with ZNF721 full-length, with ZNF721 DBD1 and with ZNF721 DBD2 were 0.163 relative 10-mer count, 0.00564 relative 10-mer count and 0.00791 relative 10-mer count, respectively.
With GCCCACCCCC, the binding signal with ZNF721 full-length is 0.215 relative 10-mer count; with ZNF721 DBD1, 0.00876 relative 10-mer count; with ZNF721 DBD2 it was 0.00779 relative 10-mer count.
As to CTCCCCACCC, the binding signal is 0.198 relative 10-mer count with ZNF721 full-length, 0.00936 relative 10-mer count in the test with ZNF721 DBD1 and 0.00395 relative 10-mer count with ZNF721 DBD2.
For CGCCCACCAC, the binding signal amounted to 0.138 relative 10-mer count with ZNF721 full-length, 0.00569 relative 10-mer count with ZNF721 DBD1 and 0.00384 relative 10-mer count with ZNF721 DBD2.
In the case of ACCCTCCCCA, the binding signal in the test with ZNF721 full-length was 0.105 relative 10-mer count; with ZNF721 DBD1, 0.00509 relative 10-mer count; with ZNF721 DBD2, 0.00515 relative 10-mer count.
On to CTGCTTTTTC, for which the values for the binding signal with ZNF721 full-length, with ZNF721 DBD1 and with ZNF721 DBD2 were 0.202 relative 10-mer count, 0.00491 relative 10-mer count and 0.196 relative 10-mer count, respectively.
The matching figures for CCCTACCCCC: 0.153 relative 10-mer count, 0.0083 relative 10-mer count and 0.00587 relative 10-mer count.
The matching figures for GCCCTCCCCC: 0.163 relative 10-mer count, 0.00716 relative 10-mer count and 0.00911 relative 10-mer count.
The matching figures for CAGCGTATCC: 0.324 relative 10-mer count, 0.00174 relative 10-mer count and 0.648 relative 10-mer count.
For the sequence CACCACCCCC, the binding signal was found to be 0.276 relative 10-mer count with ZNF721 full-length, 0.0117 relative 10-mer count in the test with ZNF721 DBD1 and 0.0024 relative 10-mer count with ZNF721 DBD2.
The matching figures for CCCCTCCCCA: 0.188 relative 10-mer count, 0.00734 relative 10-mer count and 0.00455 relative 10-mer count.
As for CCCCCCCCGC, the binding signal is 0.151 relative 10-mer count with ZNF721 full-length, 0.00399 relative 10-mer count with ZNF721 DBD1 and 0.0024 relative 10-mer count with ZNF721 DBD2.
Taken in the same sequence, the figures for AGGGTGGTGG were 0.142 relative 10-mer count, 0.00642 relative 10-mer count and 0.00455 relative 10-mer count.
The matching figures for AGGGGGGGTG: 0.108 relative 10-mer count, 0.00422 relative 10-mer count and 0.00252 relative 10-mer count.
Regarding AAGCAGCATA, the binding signal in the test with ZNF721 full-length was 0.179 relative 10-mer count; with ZNF721 DBD1, 0.00216 relative 10-mer count; with ZNF721 DBD2, 0.199 relative 10-mer count.
Taken in the same sequence, the figures for AGGGTTTCCA were 0.106 relative 10-mer count, 0.00128 relative 10-mer count and 0.201 relative 10-mer count.
GCACCCACCC: the binding signal is 0.107 relative 10-mer count with ZNF721 full-length, 0.00523 relative 10-mer count with ZNF721 DBD1 and 0.00479 relative 10-mer count in the test with ZNF721 DBD2.
With CCCCACTCCC, the binding signal with ZNF721 full-length worked out at 0.157 relative 10-mer count; with ZNF721 DBD1, 0.00688 relative 10-mer count; with ZNF721 DBD2 it was 0.00216 relative 10-mer count.
Taken in the same sequence, the figures for CACCCACCCG were 0.132 relative 10-mer count, 0.0039 relative 10-mer count and 0.00264 relative 10-mer count.
Regarding CCCCTCCACC, the results for the binding signal in the test with ZNF721 full-length, with ZNF721 DBD1 and in the test with ZNF721 DBD2 were 0.274 relative 10-mer count, 0.0117 relative 10-mer count and 0.00851 relative 10-mer count, respectively.
The matching figures for CACCCACCTC: 0.109 relative 10-mer count, 0.00518 relative 10-mer count and 0.00312 relative 10-mer count.
The matching figures for ACCGCCCCAC: 0.103 relative 10-mer count, 0.0033 relative 10-mer count and 0.00252 relative 10-mer count.
Taken in the same sequence, the figures for GGGAGGGGGA were 0.161 relative 10-mer count, 0.00752 relative 10-mer count and 0.00395 relative 10-mer count.
Consider CCGACCCACC, for which the binding signal in the test with ZNF721 full-length amounted to 0.115 relative 10-mer count; with ZNF721 DBD1 it was 0.00367 relative 10-mer count; with ZNF721 DBD2 it was 0.00467 relative 10-mer count.
